ALR H2O2 inh: inhibitors of human sulfhydryl oxidase ALR | P55789 | purified ALR, DTT oxidation, H2O2 HRP-luminol luminescence | inhibition, % (test concentration not listed) | actives 3.8% (n = 290,000) | AID 485317;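 active = mean replicate inhibition above about 79%, with every replicate also reaching it, limit read from the data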
Target sequence (P55789 whole entry, looked up): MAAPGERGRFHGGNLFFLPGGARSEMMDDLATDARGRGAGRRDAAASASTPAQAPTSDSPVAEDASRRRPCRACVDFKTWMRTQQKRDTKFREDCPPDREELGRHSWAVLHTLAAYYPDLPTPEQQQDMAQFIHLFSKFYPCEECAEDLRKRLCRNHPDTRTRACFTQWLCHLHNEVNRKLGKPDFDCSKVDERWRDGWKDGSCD
SUMO Mot1 rescue: inhibitors of SUMOylation pathway: yeast Mot1-301 growth rescue; S. cerevisiae Mot1-301 growth rescue, ATP luminescence, 38.5C; percent above DMSO median, 100 means doubled; growth rescue, % at 18.8 µM; actives 1% (n = 320,000);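 active = every valid replicate shows activation above 250% relative to neutral control wells; inactive = the rest, any valid replicate at or below 250%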
CASP6 VEID inh: blocks human caspase-6 cleavage activity | purified caspase-6, Z-VEID-R110 cleavage fluorescence | P55212 | actives 0.53% (n = 350,000) | inhibition, % at 12.5 µM | AID 686996;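 active = mean inhibition across replicates at least about 35%, with every replicate also reaching that limit, limit read from the data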
Target sequence (P55212 24-179 limits assumed): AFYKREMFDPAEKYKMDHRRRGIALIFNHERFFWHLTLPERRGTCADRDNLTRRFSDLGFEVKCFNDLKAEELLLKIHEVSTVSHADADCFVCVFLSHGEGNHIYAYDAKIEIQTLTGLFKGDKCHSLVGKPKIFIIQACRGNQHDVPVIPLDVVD
Target sequence (P55212 194-293 limits assumed): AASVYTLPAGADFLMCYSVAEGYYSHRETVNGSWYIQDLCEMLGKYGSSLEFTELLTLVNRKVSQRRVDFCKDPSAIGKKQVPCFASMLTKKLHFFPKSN
NSD2 inh: inhibitors of human histone methyltransferase NSD2 | O96028 | inhibition, % at 12.5 µM | NSD2 peptide methylation, AlphaScreen, 120 min | actives 0.54% (n = 310,000); in the data active = inhibition above about 50%
CDK5 inh: inhibitors of human CDK5/p35 kinase. actives 0.01% (n = 330,000). inhibition, % at 10 µM. AID 488839. Recombinant CDK5/p35, ADP-Glo luminescence, 60 min. Q00535+Q15078;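 active = highest replicate inhibition of at least 50% and at least 75% of replicates reaching 50%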
Glyco luc inh: N-linked glycosylation inhibition | D54 ERlucT glycosylation luciferase reporter, 24 h; percent of 100 nM tunicamycin response | reporter increase, % at 12.5 µM | actives 0.23% (n = 360,000) | AID 588692;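 active = mean luciferase reporter signal, scaled so untreated is 0 and the glycosylation-blocking control 100, at or above a set limit in every replicate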;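 also: luciferase carries N-glycosylation sites so blocking glycosylation raises the light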
AlphaScreen art: AlphaScreen assay artifact in NSD2 counter-screen; shares compounds with NSD2 inh; AlphaScreen artifact counterscreen, preloaded methylated H4 peptide; AC35, µM (titrated, usually from 10 µM); actives 9.4% (n = 1,500); call rule not given here
Of the large screens only hits and unclear results are named; the others gave an inactive call (follow-up assays come after a bar, where shown). This is a sample that favours compounds with a hit; in the whole collection about 3.9% have one here.

C[C@@H]1CN([C@@H](C)CO)C(=O)c2cc(NC(=O)CCN3CCOCC3)ccc2O[C@H]1CN(C)Cc1ccc(-c2ccccc2)cc1	none (no result: ALR H2O2 inh, SUMO Mot1 rescue, NSD2 inh, CDK5 inh, Glyco luc inh)
C[C@@H]1CCCCO[C@H](CN(C)C(=O)Nc2ccccc2)[C@H](C)CN([C@@H](C)CO)C(=O)c2cc(NS(=O)(=O)c3cccs3)ccc2O1	none (no result: ALR H2O2 inh, SUMO Mot1 rescue, NSD2 inh, CDK5 inh, Glyco luc inh)
COc1ccc(NC(=S)Nc2ccc3nsnc3c2)cc1	NSD2 inh 137 (no result: CASP6 VEID inh) | AlphaScreen art inactive
O=S(=O)(N[C@H]1CC[C@H](CCn2cc(-c3cccc(F)c3)nn2)O[C@@H]1CO)c1ccc(Cl)cc1	none (no result: ALR H2O2 inh, SUMO Mot1 rescue, NSD2 inh, CDK5 inh, Glyco luc inh)
COc1ccc(-c2csc(N(CCCN(C)C)C(=O)c3ccccc3Cl)n2)cc1	NSD2 inh 58 | AlphaScreen art inactive
COc1ccc(/C=C(\C#N)c2nc3ccc(C)cc3[nH]2)cc1Oc1ccc(C(F)(F)F)cc1[N+](=O)[O-]	none (no result: CASP6 VEID inh)
C[C@@H]1CN([C@H](C)CO)C(=O)c2cc(NC(=O)Nc3ccccc3)ccc2O[C@H]1CN(C)Cc1ccncc1	none (no result: ALR H2O2 inh, SUMO Mot1 rescue, NSD2 inh, CDK5 inh, Glyco luc inh)
C(=Nc1ccc(Nc2ccccc2)cc1)c1ccc2ccccc2c1	none (no result: ALR H2O2 inh, CASP6 VEID inh)
CCOC(=O)CC(NS(=O)(=O)c1ccc2[nH]cc(C(=O)O)c(=O)c2c1)c1ccc(OCC)c(OC)c1 (configuration not stated)	CASP6 VEID inh 54, NSD2 inh 68 | AlphaScreen art inactive
Cc1[nH][nH]c(=O)c1C(c1c(C)[nH][nH]c1=O)c1cn(Cc2ccccc2Cl)c2ccccc12	NSD2 inh 115 (no result: ALR H2O2 inh, SUMO Mot1 rescue, CASP6 VEID inh) | AlphaScreen art inactive
Cc1oc2c(c1C(=O)c1ccccc1)C(=O)C(=O)c1ccccc1-2	NSD2 inh 50 (no result: CASP6 VEID inh) | AlphaScreen art inactive
O=c1c2cc([N+](=O)[O-])ccc2sn1-c1ccccc1	none (no result: ALR H2O2 inh, SUMO Mot1 rescue, NSD2 inh, CDK5 inh)
C[C@@H]1CN([C@@H](C)CO)C(=O)c2cc(NC(=O)CCCN(C)C)ccc2O[C@@H](C)CCCCO[C@@H]1CN(C)S(C)(=O)=O	none (no result: ALR H2O2 inh, SUMO Mot1 rescue, NSD2 inh, CDK5 inh, Glyco luc inh)
COc1ccc(CCNC(=O)Nc2ccc3c(c2)c(=O)n(C)n3CC=C(C)C)cc1OC	NSD2 inh 52 (no result: ALR H2O2 inh, SUMO Mot1 rescue, CDK5 inh) | AlphaScreen art inactive
COc1cccc(-c2ccc(C3[C@@H]4CN(S(=O)(=O)c5cccc(OC)c5)C[C@H]3N4)cc2)c1 (some centres not stated)	none (no result: ALR H2O2 inh, SUMO Mot1 rescue, NSD2 inh, CDK5 inh, Glyco luc inh)
CO[C@H]1CN(C)C(=O)c2ccc(NC(=O)Nc3ccccc3F)cc2OC[C@H](C)N(C(C)=O)C[C@H]1C	none (no result: ALR H2O2 inh, SUMO Mot1 rescue, NSD2 inh, CDK5 inh, Glyco luc inh)
CCN(CC)CCCNc1cc(C)nc2cc(-c3cccs3)nn12	NSD2 inh 62 | AlphaScreen art inactive
CCOC(=O)CCCCC(=O)c1[nH]c(=O)[nH]c1CSc1nc(C)cc(=O)[nH]1	NSD2 inh 106 (no result: ALR H2O2 inh) | AlphaScreen art inactive
N=C1/C(=C\c2ccc(Br)o2)C(=O)N=C2SC(CC(=O)N3CCOCC3)=NN12	CASP6 VEID inh 61, NSD2 inh 94 | AlphaScreen art inactive
CCCN(CCC)CCNC(=O)c1cc2c(-c3ccccc3F)nn(C)c2s1	NSD2 inh 53 | AlphaScreen art inactive
C[C@@H]1CN([C@H](C)CO)C(=O)c2cc(NC(=O)CCN3CCOCC3)ccc2O[C@@H]1CN(C)C(=O)Nc1ccc(F)cc1	none (no result: ALR H2O2 inh, SUMO Mot1 rescue, NSD2 inh, CDK5 inh, Glyco luc inh)
CN(Cc1nc2ccccc2c(=O)[nH]1)C(=O)c1cc2c(s1)CCCCC2	NSD2 inh 52 | AlphaScreen art inactive
CCOc1ccc(NC(=S)Nc2ccc3nsnc3c2)cc1	NSD2 inh 136 (no result: CASP6 VEID inh, CDK5 inh) | AlphaScreen art inactive
Nc1nonc1C(=O)N/N=C/c1cc2c(cc1[N+](=O)[O-])OCO2	NSD2 inh 113 | AlphaScreen art inactive
CN(C)C(CNC(=O)c1ccc(C2SCCS2)cc1)c1ccccc1 (configuration not stated)	none
COCCNC(=O)c1ccc(CN2CCc3ccccc3C2)cc1	NSD2 inh 56 | AlphaScreen art inactive
CCOC(=O)CCCCC(=O)c1[nH]c(=O)[nH]c1CSc1nc2ccccc2[nH]1	NSD2 inh 100 (no result: CASP6 VEID inh) | AlphaScreen art inactive
COc1ccc(C2N(C(=O)C(F)(F)F)C(C)CN2S(=O)(=O)c2ccc(C)cc2)cc1 (configuration not stated)	NSD2 inh 86 | AlphaScreen art inactive
C[C@@H]1CCCCO[C@@H](CN(C)C(=O)C2CCCCC2)[C@H](C)CN([C@@H](C)CO)C(=O)c2cc(NC(=O)Cc3ccccc3)ccc2O1	none (no result: ALR H2O2 inh, SUMO Mot1 rescue, NSD2 inh, CDK5 inh, Glyco luc inh)
O=c1cc(CSc2nnc(-c3cccs3)o2)c2c(ccc3ccccc32)o1	none (no result: ALR H2O2 inh, SUMO Mot1 rescue, CASP6 VEID inh, CDK5 inh, Glyco luc inh)
CCOc1ccccc1/C=N/NC(=O)c1nnn(-c2nonc2N)c1CN1CCC(C)CC1	NSD2 inh 83 | AlphaScreen art inactive
C[C@H](CO)N1C[C@H](C)[C@H](CN(C)C(=O)c2ccccc2)OCCCC[C@H](C)Oc2ccc(NS(=O)(=O)c3cccs3)cc2C1=O	none (no result: ALR H2O2 inh, SUMO Mot1 rescue, NSD2 inh, CDK5 inh, Glyco luc inh)
CN(C)c1cccc2c1c(NC(=O)Nc1ccccc1)nn2C	NSD2 inh 88 | AlphaScreen art inactive
CCOC(=O)CNC(=O)N1CCC(CCC(=O)N(C)Cc2ccccc2)CC1	NSD2 inh 65 | AlphaScreen art inactive
Cc1ccc(CCC(=O)Nc2ccc(Cl)cc2)o1	none
Cc1ccccc1-c1nnc2n1N=C(c1ccc(O)c(O)c1)CS2	NSD2 inh 69 (no result: ALR H2O2 inh, SUMO Mot1 rescue, CASP6 VEID inh, CDK5 inh, Glyco luc inh) | AlphaScreen art inactive
C[C@@H]1CN([C@H](C)CO)C(=O)c2cc(NC(=O)Nc3cccc4ccccc34)ccc2O[C@@H]1CN(C)Cc1ccccc1	none (no result: ALR H2O2 inh, SUMO Mot1 rescue, NSD2 inh, CDK5 inh, Glyco luc inh)
COc1cccc(C2c3c(oc4ccccc4c3=O)C(=O)N2CCCN(C)C)c1OC (configuration not stated)	NSD2 inh 60 (no result: CASP6 VEID inh) | AlphaScreen art inactive
COc1cccc(CN(C)C(=O)c2cc(COc3c(F)cccc3F)on2)c1	NSD2 inh 99 | AlphaScreen art inactive
COc1cc(/C=C(\C#N)c2nc3ccc(C)cc3[nH]2)cc([N+](=O)[O-])c1O	NSD2 inh 61 (no result: ALR H2O2 inh, SUMO Mot1 rescue) | AlphaScreen art inactive
O=C(NNC(=O)c1ccccc1F)c1ccco1	none
COCC(=O)Nc1ccc2c(c1)[C@@H]1C[C@@H](CC(=O)NCc3ccc(OC)cc3)O[C@H](CO)[C@@H]1O2	none (no result: ALR H2O2 inh, SUMO Mot1 rescue, NSD2 inh, CDK5 inh, Glyco luc inh)
CN(C)c1ccc(/C=C2/C[N+](C)(C)C/C(=C/c3ccc(N(C)C)cc3)C2=O)cc1	NSD2 inh 66 (no result: ALR H2O2 inh, SUMO Mot1 rescue) | AlphaScreen art 9.5µM
N#C[C@H]1[C@@H](c2ccccc2-c2ccccc2F)[C@H](CO)N1C(=O)c1cccc(F)c1	none (no result: ALR H2O2 inh, SUMO Mot1 rescue, NSD2 inh, CDK5 inh, Glyco luc inh)
COCCn1c(SCC(=O)Nc2cccc(C)c2)nnc1C(C)C	none (no result: ALR H2O2 inh, CASP6 VEID inh)

Assay outcomes: PubChem, Broad Institute
